Reference: PubChem BioAssay (NCATS)
Inconclusive results are not listed. A call without a number means that no potency is given here. The source made the active and inactive calls. The call rests on the fitted dose curve; in most records, active means well fitted curve in the direction sought with a large enough effect; inconclusive means small, poorly fitted or top-dose-only effect, or another doubt; inactive means no such curve, though single readings can be large; an effect the other way counts as inactive or inconclusive.

Columns and labels:
[1] = Quantitative highthroughput screen to assess conditional lethalithy of NOMO1 cells grown in RPMI1640 with untreated serum (RPMI+s) (AID 1963876); further: nearly all actives have a fitted effect of over 35% in size
Outline: (§1)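 Each medium arm—HPLM with 10% dialyzed FBS, or RPMI1640 with 5 mM glucose and 10% untreated or dialyzed FBS—was screened against an 11-point, 3-fold compound titration for 48 h at 37 °C, with CellTiter-Glo luminescence as endpoint.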

[2] = Quantitative highthroughput screen to assess conditional lethalithy of NOMO1 cells grown in RPMI1640 with dialyzed fetal bovine serum (RPMI+ds) (AID 1963877); further: nearly all actives have a fitted effect of over 30% in size; on viability: series mostly up to about 46 µM
Outline: as §1

[3] = Quantitative highthroughput screen to assess conditional lethalithy of NOMO1 cells grown in Human Plasma-Like Medium with dialyzed fetal bovine serum (HPLM+ds) (AID 1963878); further: nearly all actives have a fitted effect of over 35% in size
Outline: as §1

[4] = Quantitative highthroughput screen to assess conditional lethalithy of P12 Ichikawa cells grown in Human Plasma-Like Medium with dialyzed fetal bovine serum (HPLM+ds) (AID 1963879); conditions: Potency: viability; further: nearly all actives have a fitted effect of over 35% in size; on viability: series mostly up to about 46 µM
Outline: as §1

[5] = Quantitative highthroughput screen to assess conditional lethalithy of P12 Ichikawa cells grown in RPMI1640 with dialyzed fetal bovine serum (RPMI+ds) (AID 1963880); conditions: Potency: P12-Ichikawa viability; further: nearly all actives have a fitted effect of over 35% in size
Outline: as §1

[6] = Quantitative highthroughput screen to assess conditional lethalithy of P12 Ichikawa cells grown in RPMI1640 with untreated serum (RPMI+s) (AID 1963881); conditions: Potency: viability; further: nearly all actives have a fitted effect of over 35% in size; on viability: series mostly up to about 46 µM
Outline: as §1

[7] = Quantitative highthroughput screen to assess conditional lethalithy of SEM cells grown in Human Plasma-Like Medium with dialyzed fetal bovine serum (HPLM+ds) (AID 1963882); further: nearly all actives have a fitted effect of over 35% in size; on viability: series mostly up to about 46 µM
Outline: as §1

[8] = Quantitative highthroughput screen to assess conditional lethalithy of SEM cells grown in RPMI1640 with unreated serum (RPMI+s) (AID 1963883); further: nearly all actives have a fitted effect of over 35% in size
Outline: as §1

[9] = Quantitative highthroughput screen to assess conditional lethalithy of SEM cells grown in RPMI1640 with dialyzed fetal bovine serum (RPMI+ds) (AID 1963884); further: nearly all actives have a fitted effect of over 35% in size; on viability: series mostly up to about 46 µM
Outline: as §1
Potency means the concentration at half of the fitted maximal effect.

| Compound | Potency [1] | Potency [2] | Potency [3] | Potency [4] | Potency [5] | Potency [6] | Potency [7] | Potency [8] | Potency [9] |
| --- | --- | --- | --- | --- | --- | --- | --- | --- | --- |
| CN(C)CCOc1ccc(-c2nc(-c3ccc4c(c3)CCC4=NO)c(-c3ccncc3)[nH]2)cc1 | inactive | 18700 nM (active) | – | – | – | – | – | – | – |
| COc1cc(C=CC(=O)O)ccc1O | inactive | inactive | inactive | inactive | inactive | inactive | inactive | inactive | – |
| CNC[C@@H](O)[C@@H](O)[C@H](O)[C@H](O)CO | inactive | inactive | 526 nM (active) | inactive | inactive | inactive | – | – | – |
| Nc1ncnc2c1ncn2[C@@H]1O[C@H](CO)C[C@@H]1O | inactive | inactive | inactive | inactive | inactive | inactive | – | – | – |
| C[C@H](CCC(=O)O)[C@H]1CC[C@H]2[C@H]3[C@@H](CC[C@]12C)[C@@]1(C)CC[C@@H](O)C[C@H]1C[C@@H]3O | inactive | inactive | inactive | inactive | inactive | inactive | inactive | inactive | – |
| CCC=CC[C@H]1C(=O)CC[C@@H]1CC(=O)OC | inactive | inactive | inactive | inactive | inactive | inactive | – | – | – |
| CCc1cnn2c(NCc3ccc[n+]([O-])c3)cc(N3CCCC[C@@H]3CCO)nc12 | 118 nM (active) | 93.5 nM (active) | 105 nM (active) | 118 nM (active) | 118 nM (active) | 118 nM (active) | 74.3 nM (active) | 59 nM (active) | – |
| C[C@H]1C[C@@H]2[C@@H]([C@@H](O)C[C@@]3(C)[C@H]2CC[C@]3(O)C(=O)CO)[C@@]2(C)C=CC(=O)C=C12 | inactive | inactive | inactive | – | – | – | – | – | – |
| Nc1ncnc2c1ncn2[C@@H]1O[C@@H](CO)[C@H](O)[C@H]1O | inactive | inactive | inactive | inactive | inactive | inactive | – | – | – |
| COC(=O)C1=CO[C@@H](O)[C@@H]2C(CO)=CC[C@@H]12 | inactive | inactive | – | – | – | – | – | – | – |
| C[C@H]1[C@H](NC(=O)C(=NOC(C)(C)C(=O)O)c2csc(N)n2)C(=O)N1S(=O)(=O)O | inactive | inactive | inactive | inactive | inactive | inactive | inactive | inactive | – |
| CCCCCCCCCCCCCCCC(=O)OC[C@@H](NC(=O)C(Cl)Cl)[C@H](O)c1ccc([N+](=O)[O-])cc1 | inactive | inactive | inactive | inactive | inactive | inactive | inactive | inactive | – |
| O=C(C[C@@H]1CC=CCCC(=O)O[C@H](c2ccccc2)CNC1=O)NCc1ccc(Cl)cc1 | inactive | inactive | inactive | inactive | inactive | inactive | inactive | inactive | – |
| CC1(C)O[C@@H]2C[C@@H]3[C@H]4C[C@@H](F)C5=CC(=O)C=C[C@]5(C)[C@@]4(F)[C@@H](O)C[C@]3(C)[C@]2(C(=O)CO)O1 | inactive | inactive | inactive | – | – | – | – | – | – |
| Fc1ccc(C(c2ccc(F)cc2)N2CCN(CC=Cc3ccccc3)CC2)cc1 | inactive | inactive | inactive | inactive | inactive | inactive | inactive | – | – |
| CC(C)CN(C[C@H](O)[C@H](Cc1ccccc1)NC(=O)O[C@H]1CCOC1)S(=O)(=O)c1ccc(N)cc1 | inactive | inactive | inactive | – | – | – | – | – | – |
| CC1(C)C(N(O)C(=O)Nc2ccc(Cl)cc2)N(c2ccc(Cl)cc2)C(=O)N1CC(=O)NN=CC=Cc1ccc([N+](=O)[O-])o1 (stereo not drawn) | inactive | – | – | – | – | – | – | – | – |
| NC(=O)c1nnn(Cc2cc(Cl)c(C(=O)c3ccc(Cl)cc3)c(Cl)c2)c1N | inactive | inactive | inactive | – | – | – | – | – | – |
| OCC(O)C(O)C(O)CO (stereo not drawn) | inactive | inactive | inactive | inactive | inactive | inactive | – | – | – |
| O=C(NCc1ccccc1)[C@H](Cc1ccccc1)NC(=O)[C@@H]1O[C@@H]1C(=O)NCCc1ccc(O)cc1 | inactive | inactive | inactive | inactive | inactive | inactive | inactive | – | – |
| CCOC(=O)[C@H](CCc1ccccc1)N[C@@H](C)C(=O)N1CCCC1C(=O)O (stereo partly drawn) | inactive | inactive | inactive | inactive | inactive | inactive | inactive | inactive | inactive |
| CC[C@]1(O)C[C@@H]2CN(CCc3c([nH]c4ccccc34)[C@@](C(=O)OC)(c3cc4c(cc3OC)N(C=O)[C@@H]3C45CCN4CC=C[C@](CC)([C@H]45)[C@@H](OC(C)=O)[C@]3(O)C(=O)OC)C2)C1 (stereo partly drawn) | inactive | inactive | inactive | inactive | inactive | inactive | – | – | – |

| Compound | Potency [1] | Potency [2] | Potency [3] | Potency [4] | Potency [5] | Potency [6] | Potency [7] | Potency [8] | Potency [9] |
| --- | --- | --- | --- | --- | --- | --- | --- | --- | --- |
| O=c1ccc2ccc(O)c(O)c2o1 | inactive | inactive | inactive | – | – | – | – | – | – |
| O=C(NNC(=O)c1ccc(CNS(=O)(=O)c2ccc(F)c(Cl)c2)cc1)c1ccccc1 | inactive | inactive | inactive | inactive | inactive | inactive | inactive | inactive | – |
| CC=C(C(=CC)c1ccc(O)cc1)c1ccc(O)cc1 | inactive | inactive | inactive | inactive | inactive | inactive | inactive | – | – |
| CN(C)CCCC1(c2ccc(F)cc2)OCc2cc(C#N)ccc21 (stereo not drawn) | inactive | inactive | inactive | inactive | inactive | inactive | inactive | inactive | inactive |
| CC[C@H]1CN2CCc3cc(OC)c(OC)cc3[C@H]2C[C@@H]1C[C@@H]1NCCc2cc(OC)c(OC)cc21 | 469 nM (active) | 469 nM (active) | 526 nM (active) | 209 nM (active) | 418 nM (active) | 235 nM (active) | 166 nM (active) | 235 nM (active) | – |
| CO[C@H]1C[C@@H]2CC[C@@H](C)[C@@](O)(O2)C(=O)C(=O)N2CCCC[C@@H]2C(=O)O[C@H]([C@H](C)C[C@@H]2CC[C@H](OP(C)(C)=O)[C@H](OC)C2)CC(=O)[C@H](C)C=C(C)[C@@H](O)[C@@H](OC)C(=O)[C@H](C)C[C@H](C)C=CC=CC=C1C | inactive | inactive | – | – | – | – | – | – | – |
| CC(=O)N1CCN(c2ccc(OC[C@H]3CO[C@](Cn4ccnc4)(c4ccc(Cl)cc4Cl)O3)cc2)CC1 | inactive | inactive | inactive | – | – | – | – | – | – |
| CC(C)=CCCC(C)=CCCC(C)=CCCC(C)=CCCC(C)=CCCC(C)=CCCC(C)=CCCC(C)=CCCC(C)=CCO | inactive | inactive | inactive | inactive | inactive | inactive | inactive | – | – |
| N#CC(=C(O)c1ccc(Cl)cc1Cl)c1nc2cc(Cl)ccc2c(=O)[nH]1 | inactive | inactive | inactive | inactive | inactive | inactive | inactive | – | – |
| C[C@@H]1[C@H](C)CC[C@]2(C(=O)O)CC[C@]3(C)C(=CC[C@@H]4[C@@]5(C)C[C@@H](O)[C@H](O)[C@@](C)(CO)[C@H]5CC[C@]43C)[C@@H]12 | inactive | inactive | inactive | inactive | inactive | inactive | – | – | – |
| COC(=O)N[C@H](C(=O)N1CCC[C@@H]1c1ncc(-c2ccc(-c3ccc(-c4cnc([C@@H]5CCCN5C(=O)[C@@H](NC(=O)OC)C(C)C)[nH]4)cc3)cc2)[nH]1)C(C)C | inactive | inactive | inactive | inactive | inactive | inactive | inactive | – | – |
| Cc1c(-c2cccc3c(CCCOc4cccc5ccccc45)c(C(=O)O)n(Cc4cccnc4)c23)c(COc2ccc(N3CCN([S+](=O)([O-])N(C)C)CC3)cc2)nn1C | inactive | inactive | inactive | inactive | inactive | inactive | – | – | – |
| O=C(C=Cc1cccc(S(=O)(=O)Nc2ccccc2)c1)NO | 17100 nM (active) | 12100 nM (active) | 13600 nM (active) | 4810 nM (active) | 6050 nM (active) | 4290 nM (active) | 679 nM (active) | 605 nM (active) | 762 nM (active) |
| CC(=O)O[C@]1(C(C)=O)CC[C@H]2[C@@H]3C=C(C)C4=CC(=O)CC[C@]4(C)[C@@H]3CC[C@@]21C | inactive | inactive | inactive | inactive | inactive | inactive | inactive | inactive | inactive |
| Cc1ccc([N+](=O)[O-])cc1S(=O)(=O)N(C)N=Cc1cnc2ccc(Br)cn12 | 93.5 nM (active) | 105 nM (active) | 52.6 nM (active) | 166 nM (active) | 132 nM (active) | 132 nM (active) | 59 nM (active) | 66.2 nM (active) | 83.3 nM (active) |
| CC=C1NC(=O)[C@H]2CSSCCC=C[C@H](CC(=O)N[C@H](C(C)C)C(=O)N2)OC(=O)[C@H](C(C)C)NC1=O | 41.8 nM (active) | 52.6 nM (active) | 37.2 nM (active) | 37.2 nM (active) | 37.2 nM (active) | 37.2 nM (active) | 37.2 nM (active) | 29.6 nM (active) | 37.2 nM (active) |
| Cc1[nH]c2ccccc2c1CCNCc1ccc(C=CC(=O)NO)cc1 | 743 nM (active) | 743 nM (active) | 526 nM (active) | 590 nM (active) | 662 nM (active) | 469 nM (active) | 209 nM (active) | 264 nM (active) | 264 nM (active) |
| C[C@H](CCC(=O)O)[C@H]1CC[C@H]2[C@@H]3[C@H](O)C[C@@H]4C[C@H](O)CC[C@]4(C)[C@@H]3CC[C@]12C | inactive | inactive | inactive | inactive | inactive | inactive | inactive | inactive | inactive |
| CCOc1ccc(Cc2cc([C@@H]3O[C@H](CO)[C@@H](O)[C@H](O)[C@@H]3O)ccc2Cl)cc1 | inactive | inactive | inactive | inactive | inactive | inactive | inactive | inactive | inactive |
| C[C@@H]1CCN(C(=O)CC#N)C[C@H]1N(C)c1ncnc2[nH]ccc12 | inactive | inactive | inactive | inactive | inactive | inactive | inactive | inactive | inactive |
| CC(=O)OCC(=O)[C@@]1(O)CC[C@H]2[C@@H]3CCC4=CC(=O)CC[C@]4(C)[C@@H]3C(=O)C[C@@]21C | inactive | inactive | inactive | inactive | inactive | inactive | inactive | inactive | inactive |
